Among the data in PubChem BioAssay (NCI) are growth values, retold here.

About 83,000 compounds went through this panel and 20% of them were active in at least one assay; those are over-represented in the sample as a whole.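 In brief: 96-well plates, 48 h treatment, single concentration, percent growth endpoint.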 Unmarked numbers belong to inactive results. The source made the active and inactive calls. Rule for the calls: active = growth percent below 10; inactive = the rest.

The assay deals with MDA-MB-468 breast. Kind of assay: NCI-60 one-dose screen, 48 h (100 = growth as untreated, 0 = no growth, -100 = all killed). The conditions noted are these: 10 µM unless noted.
For the molecule `C/C(=N\OC(=O)Nc1ccccc1)c1ccccc1`, the growth is 83.2%.

Take `CCC([N+](=O)[O-])S(=O)(=O)c1ccc(C)cc1` (stereo not given): the growth is 91.3%.

Take `COc1ccc(-n2nc(C)c3c(Nc4ccc(NC(=O)Nc5c(Cl)cccc5Cl)cc4)ncnc32)cc1`: the growth is 27.9%.

`N#Cc1c(-c2ccc(Cl)cc2)nc(SCC(=O)NC2=NN=C(c3ccccc3)CS2)[nH]c1=O`: the growth was 47.7%.

As to `C/C(=N/N=C(N)N)c1ccc(N)cc1`, the growth is 75.5%.

Regarding `CCC(/C=C\C(C)=O)CC`, the growth was 102%.

As to `Nc1ccn(Cc2nnc(CCC(=O)c3nc4ccccc4[nH]3)o2)c(=O)n1`, the growth was 79%.

Regarding `Cc1nn(-c2ccc(Cl)cc2)c2nc3c(nc12)C(=O)c1ccccc1-3`, the growth is 49.2%.

Turning to `Clc1ccc(-c2nc(NCCc3ccccc3)nc3c(NCCc4ccccc4)cnn23)cc1`, the growth is 47.8%.

As for `O=C(Nc1ccccc1)Oc1ccccc1-c1ccccc1`, the growth is 101%.

Consider `CCN(CC)c1ccc(C(=N)c2ccc(N(C)C)cc2)cc1`, for which the growth is 5.37% (active).

Take `C=C(C)[C@@H]1CC[C@]2(C(=O)NCCNCCNCCN)CC[C@]3(C)[C@H](CC[C@@H]4[C@@]5(C)CCC(=O)C(C)(C)[C@@H]5CC[C@]43C)[C@@H]12`: the growth was -49.1% [100 µM] (active).

With `OCCNCCCOc1ccc2ncnc(Nc3ccc(Oc4cccc(C(F)(F)F)c4)c(Cl)c3)c2c1`, the growth is -64.6% (active).

`CN1CCOCCOCCOc2ccccc2NC(=O)c2nc(cnc2N)-c2ccc(cc2)S1(=O)=O`: the growth is 41.4%.

As to `CC(=O)Oc1ccc(/C(=C(\C)c2ccc(Cl)cc2)c2ccc(OCCN3CCCCC3)cc2)cc1`, the growth was -25% (active).

On to `Nc1ncnc2[nH]ncc12`, for which the growth was -20.3% (active).

`C#CCCCCCCC[C@@H]1OC(=O)[C@H]([C@@H](C)CC)NC(=O)[C@@H]([C@@H](C)CC)NC(=O)CC(=O)[C@@H]1C`: the growth was 101%.

`CCOC(=O)C(=O)Cc1cccnn1`: the growth was 102%.

As for `CCC1=C[C@H]2CN(CCc3c([nH]c4ccccc34)[C@@](C(=O)OC)(c3cc4c(cc3OC)N(C)[C@H]3[C@@](O)(C(=O)OC)[C@H](OC(C)=O)[C@]5(CC)[C@@H]6C[C@@H]6CN6CC[C@]43[C@@H]65)C2)C1`, the growth is 7.4% (active).

Take `C=C1C(=O)O[C@H]2[C@H]1CC/C(COC(=O)C(=O)c1c[nH]c3ccccc13)=C\CC[C@@]1(C)O[C@@H]21`: the growth was -59.8% (active).

Regarding `CC1(C)[C@@H](O)CC[C@]2(C)[C@H]3CC[C@@H]4[C@H]5[C@H](C(=O)/C=C/c6ccc(C(F)(F)F)cc6)CC[C@]5(CO)CC[C@@]4(C)[C@]3(C)CC[C@@H]12`, the growth was 61.9%.

Regarding `COc1cc2c3c(c1)nc(C)n3CCC2`, the growth was 99.6%.

With `C=C(CC(=O)OC)C(C)=O`, the growth was 102%.

Consider `COc1cc(NC(N)=NCCC(C)(C)Oc2ccc(C(F)(F)F)cc2)ncc1C#N`, for which the growth was -84.4% (active).

As for `COc1ccc(/C=C2\c3cc(OC)c(OC)c(OC)c3CC[C@@H]2O)cc1F`, the growth is 13.5%.
